Screening data as filed in PubChem.
ERK EGF inh: EGF-driven ERK pathway inhibition. HEK293-V1b, EGF-stimulated phospho-ERK AlphaScreen. Potency, µM (titrated, usually from 11.5 µM), hits mostly inhibitors. hit rate 0.41% among 130,000. AID 1454; note: nearly all actives have a fitted effect of over 55% in size
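HEK293 cells stably expressing V1b receptor, serum-reduced (1% FBS) overnight, got compound for 30 min at 37C, then 25 nM EGF for 5 min. Lysate phospho-ERK read by AlphaScreen SureFire; AC50 from Hill fits.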
pERK EGF inh: reduces EGF-stimulated ERK phosphorylation in HEK293 cells; shares compounds with ERK EGF inh; Potency, µM (series often up to 57.5 µM), hits mostly inhibitors; hit rate 60% among 60; HEK293 EGF-stimulated ERK phosphorylation, AlphaScreen
cRaf kinase inh: blocks human c-Raf kinase activity; shares compounds with ERK EGF inh; c-Raf kinase inhibition, homogeneous biochemical assay; activity change, negative = inhibition, % at 76.9 µM; 70 tested, under 10 active; AID 1728
Target sequence (P04049 whole entry, looked up): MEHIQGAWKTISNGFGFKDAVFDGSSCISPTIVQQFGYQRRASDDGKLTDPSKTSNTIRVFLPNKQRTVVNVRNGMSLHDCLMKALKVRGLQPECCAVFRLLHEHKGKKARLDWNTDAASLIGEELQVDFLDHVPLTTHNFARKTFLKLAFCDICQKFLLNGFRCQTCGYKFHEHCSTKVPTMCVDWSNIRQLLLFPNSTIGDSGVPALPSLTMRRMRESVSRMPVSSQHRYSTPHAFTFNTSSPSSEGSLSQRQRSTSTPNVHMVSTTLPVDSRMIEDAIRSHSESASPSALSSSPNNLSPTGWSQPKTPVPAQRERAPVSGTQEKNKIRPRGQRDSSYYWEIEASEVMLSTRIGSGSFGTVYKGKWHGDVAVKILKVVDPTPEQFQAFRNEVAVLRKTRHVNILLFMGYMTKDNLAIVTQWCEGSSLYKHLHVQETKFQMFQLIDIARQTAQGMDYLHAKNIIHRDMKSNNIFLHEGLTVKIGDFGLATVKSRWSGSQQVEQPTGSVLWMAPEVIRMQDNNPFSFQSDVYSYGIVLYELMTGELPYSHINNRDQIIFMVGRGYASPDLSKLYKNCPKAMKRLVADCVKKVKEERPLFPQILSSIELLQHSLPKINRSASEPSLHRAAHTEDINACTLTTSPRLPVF
MEK inh: MEK1 (human) kinase inhibition | shares compounds with ERK EGF inh | homogeneous MEK kinase activity assay, ERK pathway | Potency, µM (highest dose often 76.9 µM), actives largely listed as inhibitors | 70 tested, under 10 active
Of the large screens only hits and unclear results are named; the others gave an inactive call (follow-up assays come after a bar, where shown). Many of the other results were omitted from the sample, so hits are more common in it than they were. Calls come from the whole dose curve; as a rule, active = well fitted curve in the direction sought with a large enough effect; inconclusive = small, poorly fitted or top-dose-only effect, or another doubt; inactive = no such curve, though single readings can be large; an effect the other way counts as inactive or inconclusive.

O=C(NC1CCS(=O)(=O)C1)/C(=C\c1ccco1)NC(=O)c1ccccc1 (stereo unspecified)	none
O=C(O)c1ccccc1C(=O)c1ccc(N2CCCC2)c([N+](=O)[O-])c1	none
CN1OC(Cn2cc(C#N)c(=O)n(C)c2=O)CC1c1ccccc1 (stereo unspecified)	none
CCCN1C(=O)/C(=C2/C=Cc3ccccc3N2CC)SC1=S	ERK EGF inh 5.62µM | pERK EGF inh 10µM | cRaf kinase inh inactive | MEK inh inactive
Cc1ccc2c(CN3CCOCC3)cc(=O)oc2c1	none
O=C(/C=C\Nc1ccc2c(c1)OCO2)c1ccc2c(c1)OCO2	none
Cc1sc2ncnc(Nc3ccccc3)c2c1C	none (no result: ERK EGF inh) | pERK EGF inh inconclusive | cRaf kinase inh inactive | MEK inh inactive
Fc1ccc(Nc2ncnc3sc4c(c23)CCC4)cc1	none (no result: ERK EGF inh) | pERK EGF inh 10µM | cRaf kinase inh inconclusive | MEK inh inactive
Cc1ccc(/C=C/C(=O)Nc2ncc(C)s2)o1	none
O=C(CCCn1cc([N+](=O)[O-])cn1)NC1CCCCCC1	none
C/C(=N\Nc1nnc(-c2ccccc2)c(-c2ccccc2)n1)c1cccc([N+](=O)[O-])c1	ERK EGF inh inconclusive | pERK EGF inh inactive | cRaf kinase inh inactive | MEK inh inactive
CCOc1cc(/C=C/c2cc(C(=O)O)c3ccccc3n2)ccc1O	none
CCN(C(=O)CSc1cc(C)c2ccc(OC)cc2n1)C1CCS(=O)(=O)C1 (stereo unspecified)	none
COc1ccc(N=C2C(=Nc3ccc(OC)cc3)N(c3ccc(OC)cc3)C(=S)N2C(=O)c2ccc(OC)cc2)cc1	ERK EGF inh inconclusive | pERK EGF inh 5.62µM | cRaf kinase inh inactive | MEK inh inactive
O=C1CCC/C1=C\c1ccccc1	none
N#CC(C#N)=C1C=CC=CN1/C(=C\c1ccco1)C(=O)c1ccc(Br)cc1	ERK EGF inh 7.94µM | pERK EGF inh 15.8µM | cRaf kinase inh inconclusive | MEK inh inactive
CC(=O)/C(=N/Nc1ccc(Br)cc1)N1CCCc2ccccc21	none
Cc1ccc(-c2nnc(CCC(=O)NCc3csc(C)n3)o2)s1	none
O=C(Nc1nc(-c2ccccc2)cs1)c1ccc(N2CCOCC2)c([N+](=O)[O-])c1	ERK EGF inh 3.98µM | pERK EGF inh 10µM | cRaf kinase inh inconclusive | MEK inh inactive
Cc1ccc(S(=O)(=O)/C(=C\N(C)C)c2cnc(Cl)s2)cc1	none
O=C(CSc1n[nH]c(=O)[nH]c1=O)N1CCCCCC1	none
N#CC(=C(\N)Sc1ccccc1N)/C(C#N)=C(/N)Sc1ccccc1N	ERK EGF inh 1.41µM | cRaf kinase inh inactive
COCCOc1ccc(C(F)(F)F)cc1NC(=O)c1ccccc1	none
Cc1cccc(OCc2nc(-c3ccc(Br)o3)no2)c1	none
Nc1nc(-c2ccc([N+](=O)[O-])cc2)c(C(=O)Nc2ccc(Cl)cc2)s1	none
O=C1c2ccccc2-c2nnc(-c3ccc(O)cc3)cc21	none
COc1cccc(N(C(=O)Cn2nnc(-c3ccc(C)o3)n2)C(C(=O)NC(C)(C)C)c2cccs2)c1 (stereo unspecified)	none
COc1ccc(C(=O)c2ccc(Cl)c([N+](=O)[O-])c2)cc1	ERK EGF inh 8.91µM | pERK EGF inh 15.8µM | cRaf kinase inh inconclusive | MEK inh inactive
COc1ccc(C2c3ccc(O)cc3Oc3ncn(CC(C)C)c(=N)c32)cc1 (stereo unspecified)	none
CCOC(=O)N1CCc2c(sc(NC(=O)CN3CCN(C)CC3)c2C(=O)Nc2ccccc2)C1	none
CN(C)S(=O)(=O)c1ccc(C(=O)NCC(=O)N/N=C/c2ccco2)cc1	none
COc1ccc(N=C2C(=Nc3ccc(OC)cc3)N(c3ccccc3)C(=S)N2C(=O)c2ccc(Cl)cc2)cc1	ERK EGF inh 2.24µM | pERK EGF inh inactive | cRaf kinase inh inactive | MEK inh inactive
O=C(N/N=C/c1cccnc1)C(=O)N1CCCCCC1	none
CCC(C)(C)C(=O)OC1CC(C)C=C2C=CC(C)C(CCC3CC(O)CC(=O)O3)C21 (stereo unspecified)	none
COc1cccc(/C=N/Nc2cc(-n3nc(C)cc3-c3ccccc3)ncn2)c1O	ERK EGF inh 8.91µM | pERK EGF inh 11.2µM | cRaf kinase inh inconclusive | MEK inh inactive
N#Cc1cnc2cc(-c3ccccc3)nn2c1N	none
O=C(NC(=S)Nc1ccccc1N1CCN(C(=O)c2ccccc2)CC1)c1cccs1	none
Cc1ccc(C(=O)N/C(=C/c2ccco2)C(=O)O)cc1	none
COC(=O)c1cc(C(=O)N2CCOCC2)cc([N+](=O)[O-])c1	none
O=C(O)c1cccc2c1C(=O)c1ccccc1C2=O	none
CCOc1ccccc1C(=O)NCCC(=O)O	none
CNCC[C@@H](Oc1ccc(C(F)(F)F)cc1)c1ccccc1	none
CN(C)S(=O)(=O)c1cccc(NC(=O)c2ccc(Sc3nncn3C)c([N+](=O)[O-])c2)c1	none
c1cncc(CNc2ncnc3sc4c(c23)CCCC4)c1	none
CCc1c(C)sc(NC(=S)Nc2nc(C)cc(C)n2)c1C(=O)OC	none
c1ccc(Nc2ncnc3sc4c(c23)CCC4)cc1	none (no result: ERK EGF inh) | pERK EGF inh 10µM | cRaf kinase inh inactive | MEK inh inactive
COc1ccc(Nc2ccncc2[N+](=O)[O-])cc1	none
Clc1ccc2scc(CN3CCCCC3)c2c1	none
O=S(=O)(c1ccc(NC(=S)N2CCN(c3ccc(O)cc3)CC2)cc1)N1CCOCC1	none
COc1cccc(OCc2ccc(C(=O)NCC3CCCO3)cc2)c1 (stereo unspecified)	none
COc1ccc(C(CCN2CCN(c3ccccc3)CC2)c2c(O)cc(OC)cc2OC)cc1 (stereo unspecified)	none
Cc1ccc(NNc2c(C)nc3ccccc3nc2=O)cc1	none (no result: ERK EGF inh) | pERK EGF inh 8.91µM | cRaf kinase inh inactive | MEK inh inactive
O=C(COC(=O)c1ccc(Br)cc1)NCCN1C(=O)CSC1=O	none
Cc1ccc(N2C(=S)SC3CS(=O)(=O)CC32)cc1 (stereo unspecified)	none
COc1ccc(N2C(=O)/C(=C/N(C)C)NC2=S)cc1	none
O=C(NCC1CCCO1)Nc1ccc2c(c1)OCO2 (stereo unspecified)	none
N/C(=N\OC(=O)c1ccc(Cl)cc1)c1ccc(Cl)cc1	none
CN(C)C(CNc1ncnc2sc3c(c12)CCCCC3)c1ccco1 (stereo unspecified)	none
COc1ccc(CNc2ncnc3cc(OC)c(OC)cc23)cc1OC	none
COc1cccc(/C=N/Nc2cc(Cl)nc(C)n2)c1O	none
NC(=O)c1cc([N+](=O)[O-])ccc1NCCN1C(=O)c2ccccc2C1=O	none
Cc1cc(C)n2nc(C(=O)N/N=C/c3ccc(O)cc3)nc2n1	none
Cc1cc(C(F)(F)F)n2nc(-c3cccs3)cc2n1	none
Fc1ccc(Nc2ncnc3sc4c(c23)CCC4)cc1F	ERK EGF inh 2.51µM | pERK EGF inh 8.91µM | cRaf kinase inh inconclusive | MEK inh inconclusive
COc1ccc(OC)c(NC(=O)CSc2nc3ccccc3c(=O)n2CCNC(C)=O)c1	none
CCCS(=O)(=O)c1c(S(=O)(=O)CCC)c2c3ccccc3ccn2c1C(=O)OC	none
C/C(=N\Nc1ccc(S(=O)(=O)Nc2ccccc2)cc1[N+](=O)[O-])c1ccncc1	none
COc1ccc(C2CC(c3ccc(Br)cc3)=NN2C(=O)CSC2=NCCS2)cc1 (stereo unspecified)	none
COc1ccc(N=C2C(=Nc3ccc(OC)cc3)N(c3ccc(N(C)C)cc3)C(=S)N2c2ccc(OC)cc2)cc1	none (no result: ERK EGF inh) | pERK EGF inh inactive | cRaf kinase inh inactive | MEK inh inactive
